# Vaccinia mCherry: inhibitors of vaccinia virus infection (mCherry reporter signal). Vaccinia virus mCherry reporter infection, fluorescence. AID 720579. actives 0.63% (n = 310,000). Potency, µM (titrated, usually from 36.5 µM), for inactives: top-dose activity change, negative = inhibition, actives largely listed as inhibitors; calls by dose curve; tested in A549 cells; note: potency is the fitted concentration of half-maximal effect; nearly all actives have a fitted effect of over 35% in size
# VACV Venus inh: inhibitors of vaccinia virus (Venus reporter) | AID 720580 | Potency, µM (titrated, usually from 36.5 µM), inactives show at the top dose activity change, negative = inhibition, usual class: inhibitors | actives 0.46% (n = 330,000) | Vaccinia virus Venus reporter expression, fluorescence; calls by dose curve; tested in A549 cells; note: potency is the fitted concentration of half-maximal effect; nearly all actives have a fitted effect of over 30% in size
# HCMV inh: inhibitors of human cytomegalovirus; HFF cells, HCMV-luciferase reporter, 72 h; stronger effect = lower value; activity change, negative = inhibition, % at 57.5 µM; actives 4.5% (n = 410,000); AID 1259415; in the data active = activity change below about -60%; inconclusive = no clear call, values can overlap the other calls; inactive = above about -39%
#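 Inhibition of viral replication was scored as loss of reporter luminescence in HFFs infected with HCMV-luciferase (MOI 1 PFU/cell) for 72 h; compounds tested at 2 doses, normalized to buffer and Salinomycin controls.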
# FMDV antiviral: blocks foot and mouth disease virus; AID 1159524; FMDV antiviral cell-based qHTS; actives 1.2% (n = 410,000); Potency, µM (highest dose often 57.9 µM), without a hit: at the top dose activity change, negative = inhibition, most hits filed as inhibitors; calls by dose curve; tested in HEK293T cells; note: read-out not given here; potency is the fitted concentration of half-maximal effect; nearly all actives have a fitted effect of over 45% in size
# LASV entry inh: Lassa virus entry inhibition. actives 1.2% (n = 300,000). Lassa virus pseudotype entry inhibition, cell reporter. Potency, µM (doses to about 37.9 µM), without a hit: at the highest dose activity change, negative = inhibition, hits mostly inhibitors; calls by dose curve; tested in HEK293 cells; note: potency is the fitted concentration of half-maximal effect; nearly all actives have a fitted effect of over 50% in size
# MARV entry inh: inhibitors of Marburg virus binding or cell entry | Marburg virus pseudotyped entry inhibition, cell reporter | Potency, µM (top dose mostly 37.8 µM), for inactives: at the top dose activity change, negative = inhibition, most hits filed as inhibitors | actives 1.8% (n = 300,000) | AID 540276; calls by dose curve; tested in HEK293 cells; note: potency is the fitted concentration of half-maximal effect
# * = called active by the depositor; i = inactive; ? = inconclusive; nt = no result shown; [ ] = dose if it differs, or a comment. Sampled rows, rich in hits. Any-hit rate of the full collection: about 6.5%. % is set by controls: 0 for no effect and ±100 for the full control effect.
SMILES,Vaccinia mCherry,VACV Venus inh,HCMV inh,FMDV antiviral,LASV entry inh,MARV entry inh
Fc1cccc(Oc2ccc3c(-c4ccccc4F)noc3n2)c1,nt,nt,-24.6,nt,nt,nt
CC(=O)c1c(C)[nH]c(C(=O)Nc2ccc(C)cn2)c1C,i,-15.7%,?,-85.2%,2.06µM*,2µM*
CC(=O)C[C@H]1SC[C@@H](C(C)C)N1S(=O)(=O)c1ccc(C)cc1,-18.7%,-16.1%,-5.5,-4.3%,nt,nt
CCOC(=O)c1nc(S(C)(=O)=O)ncc1Cl,i,0.0%,-70.2*,nt,-34.4%,?
Cc1ccc(N/C=C/C(=O)c2ccc(C)cc2)cc1,-9.6%,-5.0%,51.1,3.6%,-28.1%,?
Cc1ccc(OCCCCNC2CCCC(C)C2C)c(C)c1 (stereo not drawn),?,10µM*,2.0,-17.2%,?,11.2µM*
CCCCc1c(-c2ccccc2OC)ncn1Cc1ccc(-c2ccccc2)cc1,?,?,-22.4,28.2µM*,nt,nt
CCOC(=O)C1(c2ccccc2)CCN(CCC(=O)Nc2cccc(Br)c2)CC1,?,?,?,-33.3%,12.6µM*,2.82µM*
CCOC(=O)[C@]12CCCC=C1N(Cc1ccc3c(c1)OCO3)C(=O)[C@H](CC(=O)N1CCCCC1)C2,-9.5%,-6.8%,-19.4,-14.3%,nt,nt
Cc1ccc(C(=O)N/N=C\C=C\c2ccc(Br)cc2)cn1,nt,nt,-13.5,10.0%,nt,nt
CC(=NNc1cc(C)c2cc(C)ccc2n1)c1ccccn1,nt,nt,-99.8*,nt,nt,nt
O=C(CN(CC(=O)Nc1ccc(F)cc1)CC(=O)Nc1ccc(F)cc1)Nc1ccc(F)cc1,nt,nt,51.7,nt,nt,nt
CSc1ccc(/C=N/NC(=O)c2sccc2C)cc1,-2.0%,-19.2%,101.8,-6.0%,?,10µM*
Cc1cccc(C)c1Nc1nnc(SCc2cc([N+](=O)[O-])cc3c2OCOC3)s1,nt,nt,-24.1,?,-3.2%,?
COc1cc(C(=O)N2CC(=O)Nc3ccccc32)cc(OC)c1OC,-14.9%,-29.1%,-16.5,-16.3%,nt,nt
CCCn1c(NC(=O)c2ccc([N+](=O)[O-])o2)nc2ccccc21,?,-9.6%,-62.8*,-9.1%,-28.7%,?
COc1cc(/C=C2\C(=O)ON=C2c2ccccc2)cc(Br)c1O,4.0%,51.2%,15.6,10µM*,0.2%[46.1 µM],-1.6%[46.1 µM]
CCN(CC)S(=O)(=O)c1ccc(NC(=O)COc2c(OC)cccc2OC)cc1,nt,nt,-6.6,31.6µM*,-23.6%,-18.3%
O=C(CCN1CCN(Cc2ccccc2)CC1)NNC(=O)Nc1cccc(Cl)c1,-15.3%,-28.2%,16.4,7.5%,-10.3%[46.1 µM],0.2%[46.1 µM]
CCN(CC(=O)NCc1cccs1)S(=O)(=O)c1cc(NC(C)=O)ccc1OC,nt,nt,1.9,5.9%,nt,nt
C=CCOc1ccc(C(=O)O)cc1Cl,i,-20.5%,-15.7,-2.2%,nt,nt
Cc1ccc(CN2C[C@H](Sc3ccccn3)C[C@H]2C(=O)Nc2ccc3sc(C)nc3c2)s1,-7.2%,?,nt,5.1%,nt,nt
Cc1nc(OCc2ccccc2)c2ccccc2n1,nt,-16.1%,-19.9,?,?,?
COc1cc2c(cc1OC)C(COc1ccccc1OC)N(C(=O)c1ccccc1OC)CC2 (stereo not drawn),-1.8%,3.2%,-105.6*,0.0%,-3.1%[46.1 µM],nt
COc1ccc(NC(=O)c2cc(S(=O)(=O)N3CCCCC3)ccc2OC)cc1,nt,nt,-72.8*,15.3%,nt,nt
SMILES,Vaccinia mCherry,VACV Venus inh,HCMV inh,FMDV antiviral,LASV entry inh,MARV entry inh
Cc1cccc2sc(NC(=O)C3CCN(C(=O)c4ccco4)CC3)nc12,0.0%,-17.7%,19.8,2.4%,7.94µM*,?
CCCc1cc(-c2[nH]ncc2-c2ccc3c(c2)OCCCO3)c(O)cc1O,nt,nt,39.2,14.1µM*,?,14.6µM*
Cc1ccc(-n2nnnc2SC(C)C(=O)Nc2ccccc2-c2ccccc2)cc1 (stereo not drawn),i,2.3%,-61.1*,-22.7%,-10.6%,-18.4%[46.1 µM]
COc1ccc(/C=N/NC(=O)c2cccc([N+](=O)[O-])c2)cc1O,-17.2%,-26.9%,-28.1,64.8%,2.3%,?
Cc1nc(N2CCN(c3ccccn3)CC2)c2c(C)c(C(=O)Nc3ccccc3F)sc2n1,-9.3%,-7.4%,1.7,?,?,?
CC(=O)c1ccc(Sc2nnnn2-c2ccccc2)c([N+](=O)[O-])c1,-4.8%,-3.1%,-67.2*,31.6µM*,-11.5%,?
CCOc1ccc(-n2c(C)c(C(=O)OC)c3cc(O)ccc32)cc1,?,1.9%,-38.6,-11.1%,1.8%,-19.6%[46.1 µM]
Cc1ccc(-c2csc(=Nc3cccnc3)n2CCCn2ccnc2)cc1C,-11.6%,?,-94.7*,15.8µM*,?,?
COCCNS(=O)(=O)c1ccc(-c2ccc(C)cc2)cc1,nt,nt,-63.5*,4.0%,?,-0.5%
Cc1nnc(NCC=Cc2ccccc2)s1,37.8%,8.9%,28.3,11.3%,nt,nt
CCc1cc(=O)oc2c3c(cc(OCC(=O)NCCCOC)c12)OC(C)(C)CC3,-3.2%,-16.4%,-68.6*,3.0%,5.5%[46.1 µM],-1.3%[46.1 µM]
COc1cccc(CNc2ncnc3cc(OC)c(OC)cc23)c1,nt,?,21.2,?,-11.9%,?
O=C(NN=Cc1ccccc1O)c1cccc([N+](=O)[O-])c1,1.12µM*,?,-96.5*,20.2%,?,10µM*
O=C(Nc1cccc(F)c1)N1CCc2nc(NCc3cccc(Oc4ccccc4)c3)ncc2C1,-5.5%,?,-77.8*,?,nt,nt
CCCN(CCC)C(=O)Cn1ccc(=N)c2c1CCCC2,nt,nt,nt,nt,nt,-2.8%
CC(C)CCNC(=O)C(C)N(Cc1ccc(F)cc1)C(=O)c1ccc(CN2CCOCC2)o1 (stereo not drawn),5.7%,-5.9%,8.7,-6.5%,23.5%,-17.6%[46.1 µM]
CCC(=O)N1CCc2cc(CNC(=O)c3ccc(OC)cc3)ccc21,i,-11.6%,-25.2,21.5%,22.9%[46.1 µM],nt
COc1ccc(Nc2nc3[nH]c(=O)cc(O)c3s2)cc1,0.9%,4.9%,-25.3,-3.1%,?,?
C[C@H](CO)N1C[C@H](C)[C@@H](CN(C)S(=O)(=O)c2cccs2)Oc2ccc(NC(=O)Nc3ccccc3)cc2C1=O,-8.0%,-12.7%,-65.0*,-20.5%,nt,nt
